About 13,000 (27%) of roughly 48,000 compounds showed an effect of 50% or more. Some of the results follow.

The source of these data is ChEMBL document CHEMBL3988442, “University of Dundee, Small-Polar-MMV Screening Library” (2021).

For this assay, the system named is Wolbachia pipientis. Kind of assay: Anti-Wolbachia Cell-Based Screen. The format is functional. On the set-up: scale not given: in the data most compounds retested in dose-response had high values. The conditions noted are these: 5 µM.
For the compound `CCNC(=O)C1CCN(c2cc(-c3ccccc3)nc3cc(C)nn23)C1` (centres undefined), the “Percent Effect” value was -12.78%. For the compound `COc1ccc(-n2ncc(C(C)NC3Cc4ccccc4C3)c2C)cc1` (centres undefined), the “Percent Effect” value is 4.346%. The value for `CN(Cc1ccco1)Cc1ccccc1CNC(=O)c1cnc[nH]1` was -12.45%. On to `Cc1cccc(-c2nc(C)nn2CC(=O)NC2CCCC2)c1`, for which the “Percent Effect” value was 6.583%. The same measure for `O=C(NCC1(CO)CC1)c1ccccc1Cl`: 3.943%; for `CC(C)NC(=O)NCCn1nc(C(F)(F)F)n(C)c1=O`: -4.799%; for `OCC1CCCN(Cc2c(C3CCCC3)[nH]c3ncccc23)C1` (centres undefined): 82.97%. The same measure for `CCc1c(NCc2ccncc2)cnn1CC(C)C`: -6.7%; for `CCn1c(C)nnc1SCCNC(=O)c1cccc2ccnn12`: -3.845%. Take `O=C(NCC(O)c1cccs1)c1sccc1OC(F)F` (centres undefined): the “Percent Effect” value turned out to be 2.411%. As to `Cc1noc(C)c1CNS(=O)(=O)N(C)Cc1ccccc1Br`, the “Percent Effect” value is on record as -0.1877%. The value for `CSCCc1c(-c2ccccc2)ncn1[C@H]1C[C@@H](C(=O)O)N(C)C1` was 9.47%; that for `CN(C)CCN1CCOCC2(CCCN(C(=O)c3cccc(O)c3)C2)C1` (centres undefined) was -3.261%. On to `O=C(NCC1CC1)C1CN(Cc2ccncc2)Cc2ccnn2C1.O=C(O)C(F)(F)F.O=C(O)C(F)(F)F.O=C(O)C(F)(F)F` (centres undefined), for which the “Percent Effect” value came to 99.23%. With `Cc1ccc(NC2CCN(C(=O)CCNS(C)(=O)=O)CC2)nn1`, the “Percent Effect” value was -0.08742%.

For the compound `Cc1cc(N2CCC(Cc3cccnc3)C2)ncn1` (centres undefined), the “Percent Effect” value is given as 84.65%. For `CN(c1nc(CSc2nnc(Cn3cncn3)o2)cs1)C1CC1`, the “Percent Effect” value is -4.174%. The same measure for `CCCc1ncc(CN(CCOC)Cc2cccs2)cn1`: -13.63%; for `CC(C)OC(=O)N1C[C@H]2CC[C@@H]1CN(C(=O)c1ccccn1)C2`: 1.179%. The value for `O=C(c1cccs1)N1CC[C@H]2C[C@@H](c3nnc(C4CC4)o3)O[C@@H]2C1` was 88.85%; that for `Cn1ccnc1CN1CCC2(COCCN(Cc3ccsc3)C2)C1` (centres undefined) was 14.38%. In the case of `COCc1ccc(C(=O)N2CC[C@H](O)[C@@H](n3ccnc3)CC2)cc1`, the “Percent Effect” value is reported as 113.2%.

As to `COc1c(CNCc2ccc(CS(C)(=O)=O)cc2)c(C)nn1C`, the “Percent Effect” value was 148.4%.

For `CNc1cc(N2CCCC2CNCc2c[nH]nc2C(C)(C)C)ncn1` (centres undefined), the “Percent Effect” value is on record as 0.4855%. For the compound `NC(=O)c1ccc(=O)n(Cc2cc(Br)ccc2Cl)n1`, the “Percent Effect” value is 5.907%. The value for `CCOC(=O)COc1cccc(NC(=O)C2COCCO2)c1` (centres undefined) was -0.4507%; that for `CCn1cc(CN2CCCN(C(=O)c3ccc(C)nc3)CC2)cn1` was 109.5%; that for `CCC(CC)C(=O)NCC1(NC(C)c2ccccc2)CCOCC1` (centres undefined) was -13.17%. `CN(C)C(=O)N1CCN(C(=O)C(c2ccccc2F)N(C)C)CC1` (centres undefined): the “Percent Effect” value was 0.4283%.

Take `O=C(NCCN1CCOCC1)c1cc(Cl)c2c(c1)OCCCO2`: the “Percent Effect” value was 12.84%. The value for `CCN(CC)C(=O)c1nnn(-c2ccc(C)cc2)c1C1CC1` was -3.028%. Consider `O=c1ccc2c(n1CCN1CCCC1)CCN(c1ncccn1)CC2`, for which the “Percent Effect” value is listed as 103.5%. `Cc1ncsc1-c1ccn(CC(=O)Nc2cnn(C)n2)n1`: the “Percent Effect” value is listed as -5.489%. The value for `CCCOc1cccc(NS(=O)(=O)c2cc(C(=O)O)cs2)c1` was 12.59%; that for `N#CCCCn1nnnc1Cc1ccc(Br)cc1` was -5.124%; that for `COc1ccccc1N1CCN(Cc2nc(C)c(C)o2)CC1` was -4.949%.

In the case of `CC(OCC1CC1)C(=O)NCc1cccc(CN2CCN(C)CC2)c1` (centres undefined), the “Percent Effect” value was found to be 14.4%. The same measure for `Cc1cc(C(F)(F)F)nc(N(C)Cc2c(C)noc2C)n1`: 12%; for `CC(C)n1cc(C(=O)NCC(CO)Cc2cccs2)cn1` (centres undefined): 100.7%; for `CCNC(=O)C1(Cc2cc(-c3ccccc3)no2)CCCN(C)C1` (centres undefined): 76.81%. The same measure for `CCn1cc(Cn2cc(Cl)c(N)n2)c(C)n1`: 11.61%; for `Cc1ccc(Oc2ncccc2CNC(=O)C2COC(=O)N2)c(F)c1F` (centres undefined): 65.92%. The same measure for `Cn1cnc2c1C(COCC1CC1)CN(C(=O)c1ccsc1)C2` (centres undefined): -2.938%. Consider `COCC(=O)N1CCO[C@H]2[C@H](OCc3cccnc3)CC[C@@H]21.O=C(O)C(F)(F)F`, for which the “Percent Effect” value was -4.337%. The value for `Cc1nn(C)c(Cl)c1C1CCCN1c1ncnc2[nH]ccc12` (centres undefined) was -15.05%; that for `Cn1cnc(S(=O)(=O)Nc2cc(C(N)=O)ccc2Cl)c1` was -10.15%. The value for `COc1ccccc1C1(CNc2snc(Cl)c2C#N)CCOCC1` was -1.634%; that for `O=C(O)C(F)(F)F.O=C1CC[C@H]2[C@H](CCN2C(=O)C2CCOCC2)N1Cc1ccncc1` was 25.13%; that for `Cc1cc(N2CCCC(c3[nH]ncc3Cc3ccccc3)C2)nc(N)n1` (centres undefined) was 51.86%. Turning to `CCOCCCNCc1cc2c(C)cc(C)cc2n2c(=O)n(C)nc12`, the “Percent Effect” value worked out at 119.1%. On to `COCCN1CCCC(C)(c2cc(O)[nH]n2)C1` (centres undefined), for which the “Percent Effect” value is on record as 85%. Consider `COCCOc1cc(C(=O)N2CC(C)c3ccccc32)ccn1` (centres undefined), for which the “Percent Effect” value worked out at -1.249%. Turning to `CC(C)N1CCC(CN2CCn3nc(CNC(=O)N(C)C)cc3C2)CC1`, the “Percent Effect” value came to 6.322%.

Consider `Cc1cc(C(=O)N2CCCC2Cn2nc(C)cc2C)on1` (centres undefined), for which the “Percent Effect” value is -0.3102%. `CCS(=O)(=O)N1Cc2[nH]nc(COCc3cccnc3)c2C1.O=C(O)C(F)(F)F`: the “Percent Effect” value was found to be 98.27%.

For `CN1CC2(CCN(C(=O)Cn3ncc4ccccc4c3=O)CC2)OC1=O`, the “Percent Effect” value stood at 95.4%.

As for `O=C1[C@H]2CC[C@H](CN(C3CSCCSC3)C2)N1Cc1cscn1`, the “Percent Effect” value was 1.539%.

For the compound `CCN(CC)CC[C@H]1CN(C(=O)C(C)(C)C)CC[C@H]1CC(=O)O`, the “Percent Effect” value is -8.739%. The same measure for `Clc1ccccc1Cn1cc(CNC2CCc3ncnn3C2)cn1` (centres undefined): 121.3%. As to `Cc1cc(O)cc(=O)n1CCCC(=O)Nc1n[nH]c2cc(Br)ccc12`, the “Percent Effect” value came out at 109.7%. `CC(C)(C(=O)NCc1n[nH]c(=O)[nH]1)c1ccc(F)cc1`: the “Percent Effect” value was 1.866%.

Consider `Cc1cc(-c2ccccc2C(=O)O)nc(C2CCCN(C)C2)n1` (centres undefined), for which the “Percent Effect” value came to 123%.

`O=c1oc(-c2ccc(F)cc2)nn1CN1CCSCC1`: the “Percent Effect” value worked out at 92.99%. For the compound `O=C(NCc1ccc(F)cc1)NCC1(N2CCOCC2)CCSC1` (centres undefined), the “Percent Effect” value was -10.73%.

For `c1ccc(C(CNc2ncccn2)N2CCOCC2)nc1` (centres undefined), the “Percent Effect” value was -6.458%. Consider `CS(=O)(=O)c1ccc(OCCNCc2ccc(F)cc2)cc1`, for which the “Percent Effect” value is on record as -11.24%. In the case of `O=C(CCc1ccccc1)N1C[C@@H]2CN(Cc3ccoc3)CCO[C@@H]2C1.O=C(O)C(F)(F)F`, the “Percent Effect” value was 22.25%. Take `O=C(C1=CC2(CCNCC2)c2ccccc21)N1CCCC1`: the “Percent Effect” value is on record as -0.6834%. With `CCc1nc(C2CCCN2CC(=O)Nc2sc(C)c(C)c2C)no1` (centres undefined), the “Percent Effect” value was -4.711%. `CC(C)Cn1ccnc1CNC(=O)NC(C)(C)c1nccs1`: the “Percent Effect” value was 4.874%. The value for `COCCc1noc(CNC2CCSC2)n1` (centres undefined) was 7.087%. The same measure for `O=C(c1cccnc1O)N1CCOC(c2ccc(Cl)cc2)C1` (centres undefined): -6.348%. The same measure for `Cc1nc(NC(=O)C(C)S(C)(=O)=O)sc1Cc1ccccc1F` (centres undefined): -3.086%. With `COCC1CCN(c2nc(C(C)(C)C)nc3c2cnn3C)C1` (centres undefined), the “Percent Effect” value is on record as -4.471%. For `COC(=O)c1cccc2nc([C@H]3CCN(Cc4ccccc4F)C3)oc12`, the “Percent Effect” value is given as 4.5%.

In the case of `CSCCC(NC(N)=O)C(=O)NCc1c(C)nn(-c2ccccc2)c1C` (centres undefined), the “Percent Effect” value is given as -8.181%. The value for `Cc1nc(CN2CCOC(c3ccc(Cl)cc3)C2)oc1C` (centres undefined) was -15.43%.

Consider `O=C(Nc1ccc(F)cc1)C1CCN(Cc2noc(C3CC3)n2)CC1`, for which the “Percent Effect” value is -24.67%. The same measure for `O=C(c1cn(-c2ccc(F)cc2)nn1)N1CCCC(n2cccn2)C1` (centres undefined): 123%; for `CCc1ccccc1NC(=O)c1cccc(N(C)S(C)(=O)=O)c1C`: 92%; for `COCC(=O)NCc1cccnc1-n1cnc2ccccc21`: 13.4%. The value for `CN1CCC(n2nc(CC3CC3)nc2-c2ccc(F)cc2Cl)CC1` was 106.3%. As for `CNC(=O)CCc1cc(C2CCCN2S(C)(=O)=O)nc(C)n1` (centres undefined), the “Percent Effect” value was found to be 95.26%. The value for `CC(C(N)=O)S(=O)(=O)Cc1cc(Cl)c2c(c1)OCO2` (centres undefined) was -4.736%; that for `Cc1[nH]ncc1CCCNC(=O)Nc1ccc(C#N)cc1` was -18.53%. The same measure for `CCn1cc(CN2CCc3nc(-c4ccccn4)nc(O)c3C2)cn1`: 107.7%. For `CCN(C(=O)c1ccc2nncn2c1)C(C)Cc1ccc(OC)cc1` (centres undefined), the “Percent Effect” value is reported as 0.4912%. For `CNc1cccc(C2CCCN(C(=O)c3ccn(C)n3)C2)n1` (centres undefined), the “Percent Effect” value was 117.7%. Turning to `O=C(NCCNC(=O)C1CCCCC1)NCCn1cccc1`, the “Percent Effect” value is 0.3641%. For the compound `Cc1csc(CN(C)CCOc2ccccc2)n1`, the “Percent Effect” value is -0.03273%. On to `COCCNC(=O)NC1(c2nc(C)no2)CCCCC1`, for which the “Percent Effect” value is on record as -1.61%. The same measure for `CN(CC1(C)COC1)C(=O)c1cc(-c2cnn(C)c2)nc2ccccc12`: 150.1%. Consider `Cn1cc(CN2CCC3(CCC(C(=O)NCC4CC4)C3)CC2)cn1.O=C(O)C(F)(F)F` (centres undefined), for which the “Percent Effect” value is 38.61%.

On to `CCCc1nn(Cc2ccc(Br)s2)c(=O)o1`, for which the “Percent Effect” value worked out at 114.1%.

Take `COCC1COCCC12CCN(CCc1ccccc1)CC2.O=C(O)C(F)(F)F` (centres undefined): the “Percent Effect” value is recorded as 7.834%. The same measure for `COc1ccc(N(CCC(N)=O)C(=O)CSc2ccc(Cl)cc2)cc1`: -20.11%.

Regarding `CC(C)Cc1cc(C(=O)NCCn2nc3ccccn3c2=O)[nH]n1`, the “Percent Effect” value is -3.6%. The same measure for `Cc1csc(C2(NCc3nc(-c4ccco4)no3)CCCC2)n1`: -16%; for `COc1ccc(S(=O)(=O)N2CCOC(Cn3ccnc3)C2)cc1.Cc1ccc(S(=O)(=O)O)cc1` (centres undefined): 106.9%.

In the case of `COCC1CN(C(=O)COc2ccc(C)cc2)Cc2cn(C)nc21.O=C(O)C(F)(F)F` (centres undefined), the “Percent Effect” value is -4.21%. The value for `O=C1OCCC1N1CCN(c2ccccn2)CC1` (centres undefined) was 0.5958%; that for `O=C(c1ccsc1)N1CCc2c(COCc3ccncc3)cncc2C1` was 6.158%; that for `CN1C(=O)[C@H]2CC[C@@H]1CN(c1ncnc3ccsc13)C2` was 78.97%.

Consider `Cc1ccc(CN2CCN(c3ncnc4[nH]cnc34)CC2CCO)cc1` (centres undefined), for which the “Percent Effect” value was determined as -6.275%.
